This is an account of results in PubChem BioAssay.

What is called viability is a read-out of living cells in per cent, often relative to untreated cells.

Active and inactive are the calls of the source.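 How the source made its calls, unless noted: active means compounds whose cell count with miR-34 switched on is under 0.7 times the count with it off; inactive means the rest.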

A short description of assay [1]: viability loss with induced miR-34 in A549 – imaging, A549 dox-inducible miR-34, nuclei and caspase counts, primary screen (AID 1347080). To be noted: A549 miR-34 inducible, Hoechst nuclei count, 48 h.
Assay [2] in a line: MELAS cybrid and Rieske KO viability enhancers – cell-based, MELAS cybrids, Rieske KO mouse fibroblasts, CellTiter-Glo, primary screen (AID 1508586;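 active means mean z-score across replicates of 1.96 or higher in either the MELAS or the Rieske mutant cell line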;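 further: z relative to plate mean and SD of compound and empty wells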). To be noted: low glucose.
The nature of assay [3]: galactose survival enhancers in mitochondrial complex I cybrids – cell-based, galactose medium, ATP luminescence, primary screen (AID 1645843;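 active means z-score of at least 1.8 in each of two replicates, scored against plate mean and spread of sample wells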;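 further: positive z means more ATP and so rescue of galactose-driven cybrid death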). To be noted: complex I mutant cybrid cells, 72 h, stronger effect = higher value.
The nature of assay [4]: P. berghei load reduction in hepatocytes – cell-based, HepG2, luciferase luminescence, HepG2 viability, primary screen (AID 624349; in the data active means parasite load remaining mostly below about 12%, no sharp cut-off; inactive means mostly above about 10%;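 further: 100% = mean of DMSO negative control wells on the same plate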). To be noted: P. berghei liver stage in HepG2, luciferase luminescence, concentration not given here; parasite load remaining: stronger effect = lower value; viability: measured here: HepG2 viability without parasites.
A short description of assay [5]: compounds altering viability of human ES cells (AID 493140; call rule not given here;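 further: cells exposed to compounds for four days before counting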). To be noted: human embryonic stem cell survival screen; stronger effect = higher value.
For assay [6], the target named is Mitogen-activated protein kinase 7 (Homo sapiens) (UniProt Q13164). Kind of assay: Gal4-ERK5 driven luciferase induction – cell-based, HTS, primary screen (AID 1508626;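 active means luciferase signal above three times the same-plate solvent-only control wells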;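 further: luciferase driven by Gal4-ERK5 fusion binding five Gal4 sites before minimal TATA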). The conditions noted are these: HeLa Gal4-ERK5 transactivation, 18 h, at 5 µM, stronger effect = higher value.
Sequence of Mitogen-activated protein kinase 7 (Homo sapiens) (Q13164 whole entry, looked up, the tested form may be a part): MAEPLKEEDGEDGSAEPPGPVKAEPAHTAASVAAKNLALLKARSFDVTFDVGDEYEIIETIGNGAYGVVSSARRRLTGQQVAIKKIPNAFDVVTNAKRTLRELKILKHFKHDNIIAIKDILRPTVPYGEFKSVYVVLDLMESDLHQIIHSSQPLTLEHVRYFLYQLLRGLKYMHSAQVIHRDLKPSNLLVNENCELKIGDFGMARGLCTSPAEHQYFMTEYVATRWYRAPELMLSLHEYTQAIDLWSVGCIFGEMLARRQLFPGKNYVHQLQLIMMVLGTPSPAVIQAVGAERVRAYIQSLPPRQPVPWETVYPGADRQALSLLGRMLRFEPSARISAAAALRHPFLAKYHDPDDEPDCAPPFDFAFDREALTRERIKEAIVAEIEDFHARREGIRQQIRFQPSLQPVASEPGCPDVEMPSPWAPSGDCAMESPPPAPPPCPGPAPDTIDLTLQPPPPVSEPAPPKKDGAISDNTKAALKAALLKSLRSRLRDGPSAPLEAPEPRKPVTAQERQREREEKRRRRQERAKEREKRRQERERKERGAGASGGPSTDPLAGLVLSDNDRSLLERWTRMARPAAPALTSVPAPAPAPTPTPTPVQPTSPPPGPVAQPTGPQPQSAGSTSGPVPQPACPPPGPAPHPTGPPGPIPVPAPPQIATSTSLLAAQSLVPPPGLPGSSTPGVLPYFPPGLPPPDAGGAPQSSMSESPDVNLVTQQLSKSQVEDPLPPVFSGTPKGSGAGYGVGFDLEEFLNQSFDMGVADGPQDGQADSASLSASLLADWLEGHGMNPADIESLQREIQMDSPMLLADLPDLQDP
[7] abbreviates: measured here: relative caspase fold change +Dox/-Dox.
Where [8] appears, read: measured here: total cells with miR-34 induction, stronger effect = lower value.
[9] abbreviates: measured here: total cells without miR-34 induction.
Where [10] appears, read: MELAS cybrid survival, CellTiter-Glo 48 h, stronger effect = higher value.
[11] abbreviates: Rieske KO mouse fibroblast survival, CellTiter-Glo 72 h.
Setting [12] is: stronger effect = lower value, cell number ratio, induced over uninduced.

Turning to `CC1=C(C(=O)Nc2ccccc2)SCCO1`, the figures for the fold change in assay [1] (stronger effect = lower value) and in assay [1] (setting [7]) were 0.865 (inactive) and 0.79, respectively. Besides, the cell count amounted to 8550 in assay [1] (setting [8]) and 9880 in assay [1] (setting [9]). Moreover, the z-score is 0.971 (inactive) in assay [2] (setting [10]), -0.224 in assay [2] (setting [11]) and -0.385 (inactive) in assay [3].
Take `CCN1C[C@]2(OC(=O)c3ccccc3NC(C)=O)CCC(OC)[C@]34C1C(C[C@H]23)[C@@]1(O)CC(OC)[C@H]2C[C@H]4[C@]1(O)C2OC` (stereo not given in full): the figures for the fold change in assay [1] (stronger effect = lower value) and in assay [1] (setting [7]) were 0.952 (inactive) and 0.833, respectively. For the same molecule, the cell count came out at 7310 in assay [1] (setting [8]) and 7680 in assay [1] (setting [9]). The z-score in assay [2] (setting [10]) is -0.466 (inactive); in assay [2] (setting [11]), -0.118.
`N#CC(OC1OC(COC2OC(CO)C(O)C(O)C2O)C(O)C(O)C1O)c1ccccc1` (stereo not given): the values for the fold change in assay [1] (stronger effect = lower value) and in assay [1] (setting [7]) were 0.82 (inactive) and 1, respectively. The cell count in assay [1] (setting [8]) was found to be 6790; in assay [1] (setting [9]), 8280. The results for the z-score in assay [2] (setting [10]) and in assay [2] (setting [11]) were -0.2 (inactive) and -0.452, respectively.
`C=C1N[C@@H](Cc2ccc3[nH]cc(CCN(C)C)c3c2)CO1`: in assay [4], the parasite load remaining is 49.1% (inactive). The viability in assay [4] came to 107%. The fold change in assay [1] (stronger effect = lower value) is 0.795 (inactive); in assay [1] (setting [7]) it was 1.08. The cell count was 9100 in assay [1] (setting [8]) and 11400 in assay [1] (setting [9]). Further, the values for the z-score in assay [2] (setting [10]), in assay [2] (setting [11]) and in assay [3] were 0.499 (inactive), 0.377 and 0.28 (inactive), respectively.
`CN1C2CCC1CC(=O)C2`: the fold change in assay [1] (setting [12]) was 0.86 (inactive); in assay [1] (setting [7]), 0.54. Moreover, the cell count in assay [1] (setting [8]) is 8780; in assay [1] (setting [9]) it was 10200. Also, the figures for the z-score in assay [2] (setting [10]), in assay [2] (setting [11]) and in assay [3] were 0.543 (inactive), -0.508 and 0.545 (inactive), respectively.
For `CCCN1CCO[C@@H]2c3cc(O)ccc3OC[C@@H]21`, the fold change in assay [1] (setting [12]) was 0.947 (inactive); in assay [1] (setting [7]), 0.482. Besides, the cell count stood at 8140 in assay [1] (setting [8]) and 8590 in assay [1] (setting [9]). The z-score was 0.111 (inactive) in assay [2] (setting [10]) and 0.146 in assay [2] (setting [11]).
On to `COC1CCC(OC2C[C@H]([C@]3(C)CC[C@]4(CC(O)C(C)[C@@H](C(C)C=C(C)C(=O)C(C)CC(C)C(=O)O)O4)O3)O[C@]3(O[C@@H]([C@H]4O[C@@](O)(CO)C(C)CC4C)CC3C)C2C)OC1C` (stereo not given in full), for which the results for the fold change in assay [1] (setting [12]) and in assay [1] (setting [7]) were 0.953 (inactive) and 1.13, respectively. The results for the cell count in assay [1] (setting [8]) and in assay [1] (setting [9]) were 874 and 918, respectively. Besides, the values for the z-score in assay [2] (setting [10]) and in assay [2] (setting [11]) were 0.291 (inactive) and -2.77, respectively.
On to `NCCc1ccc(S(N)(=O)=O)cc1`, for which the figures for the fold change in assay [1] (stronger effect = lower value) and in assay [1] (setting [7]) were 0.884 (inactive) and 0.315, respectively. Besides, the cell count in assay [1] (setting [8]) turned out to be 9210; in assay [1] (setting [9]) it was 10400. For the same molecule, the z-score in assay [2] (setting [10]) is -0.0994 (inactive); in assay [2] (setting [11]), 0.0645; in assay [3] it was 0.495 (inactive).
As to `O=C1CCC[C@@H]2[C@@H]3CCCN4CCC[C@H](CN12)[C@@H]34`, the fold change is 0.961 (inactive) in assay [1] (setting [12]) and 1.02 in assay [1] (setting [7]). For the same molecule, the figures for the cell count in assay [1] (setting [8]) and in assay [1] (setting [9]) were 9040 and 9410, respectively. Also, the z-score in assay [2] (setting [10]) was -0.296 (inactive); in assay [2] (setting [11]), 0.336.
For the molecule `CC(=O)O[C@H]1CC[C@@]2(C)C(=CC[C@@H]3[C@@H]2CC[C@]2(C)C(=O)CC[C@@H]32)C1`, in assay [5], the survival is 0.583 (inactive). The parasite load remaining in assay [4] was 73.2% (inactive). For the same molecule, in assay [4], the viability was determined as 93.1%. Moreover, the fold change in assay [1] (stronger effect = lower value) is 0.892 (inactive); in assay [1] (setting [7]), 1.2. Further, the cell count turned out to be 9250 in assay [1] (setting [8]) and 10400 in assay [1] (setting [9]). In addition, the z-score in assay [2] (setting [10]) was 0.711 (inactive); in assay [2] (setting [11]) it was -0.302. In addition, the luciferase signal in assay [6] was 56 AU (inactive).
